Laboratory results: PubChem BioAssay (NCATS)
Inconclusive results are not listed. A number with no mark means an inactive call. Calls follow the shape of the dose curve; as a rule, active = well fitted cell-killing curve with a large enough effect; inconclusive = small, poorly fitted or top-dose-only effect, or effect the other way; inactive = flat fitted curve, though single readings scatter. Where a SMILES comes first, the peptide text is derived from it. [ ]: non-standard residue; d: D form. pGlu = O=C1CC[C@@H](C(=O)O)N1

test system: CASKI; assay: Primary qHTS to identify gynecologic anti-cancer compounds using libraries of approved drugs and bioactive compounds (AID 1345084); details: Gynecologic cancer cell panel viability, ATPlite luminescence, 48 h; series mostly up to 57.5 µM; activity change, negative = cytotoxicity: at the top concentration; also: nearly all actives have a fitted effect of over 55% in size
Outline: (§1)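 Luminescence from the ATPlite ATP-monitoring reagent indicates viable cell number; lower signal means cytotoxicity. Cells received compound 16 h after seeding and were exposed for 48 h across five concentrations.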
% is scaled to controls: 0 for no effect and ±100 for the full control effect.

Row | SMILES | activity change, negative = cytotoxicity [%]
1 | CCCCCN(CCCOC)C(=O)C(CCC(=O)O)NC(=O)c1ccc(Cl)c(Cl)c1 (centres undefined) | -4.05
2 | CCCCCCn1c(=O)c2c(ncn2C)n(C)c1=O | -1.84
3 | CCCc1ncc(C(=O)O)s1 | -4.91
4 | C/C(=N/NC(=O)c1ccncc1)C(=O)O | 5.54
5 | COC(=O)/C=C(/C)N | -7.76
6 | NS(=O)(=O)c1cc2c(cc1Cl)CN(C1CCCCC1)C2=O | 4
7 | O=C1NC(c2ccccc2)(c2ccccc2)C(=O)N1COP(=O)(O)O | -0.747
8 | CCc1cccc2c(CCO)c[nH]c12 | 10.1
9 | CCCCC(CC)CNC(=O)CC(C)OC(=O)CCC(=O)O (centres undefined) | 8.82
10 | O=C(O)c1ccc(OCCN2CCCCC2)cc1 | 4.03
11 | CCCC(=O)O[C@]1(C(=O)CC)CC[C@H]2[C@@H]3CCC4=CC(=O)CC[C@]4(C)[C@H]3[C@@H](O)C[C@@]21C | -6.09
12 | CC(C)N(CCC(=O)c1ccc2ccccc2c1)Cc1ccccc1 | -5.94
13 | COC(=O)CCCCC(CCSS/C(CCO)=C(\C)N(C=O)Cc1cnc(C)nc1N)SC(C)=O (centres undefined) | 0.11
14 | O=C1CC2(CCCC2)CC(=O)N1 | -5.57
15 | CCCCOCCOC(=O)c1cccnc1 | -1.46
16 | CC(=O)N[C@@H](CO)C(=O)N[C@@H](CC(=O)O)C(=O)N[C@@H](CCCCN)C(=O)N1CCC[C@H]1C(=O)O (Ac-SDKP-OH) | 12.1
17 | CC(=O)O[C@@H]1CC2C3CCc4cc(OC(=O)c5ccccc5)ccc4C3CCC2(C)[C@H]1OC(C)=O (some centres undefined) | -3.41
18 | Cc1ccc2c(Cl)cc(Cl)c(O)c2n1 | -8.29
19 | CC(Oc1c(Cl)cccc1Cl)C1=NCCN1 (centres undefined) | -5.86

Row | SMILES | activity change, negative = cytotoxicity [%]
20 | N#CC1(c2ccc(F)cc2)CCC(=O)CC1 | 5.42
21 | CC1(C)OC(=O)Nc2ccc(Br)cc21 | 23.2
22 | Cc1cccc(C)c1NC(=O)c1ccc(N)cc1 | -3.55
23 | Cc1cccc(OCC(O)CNC(C)(C)C)c1C (centres undefined) | -8.82
24 | Cc1coc2ccccc2c1=O | -2.86
25 | COC(=O)c1cc(Cl)c(NC(C)=O)cc1OC | 3.3
26 | CSCC[C@H](NC(=O)[C@H](Cc1c[nH]c2ccccc12)NC(=O)CCNC(=O)OC(C)(C)C)C(=O)N[C@@H](CC(=O)O)C(=O)N[C@@H](Cc1ccccc1)C(N)=O | 7.71
27 | CC(C)C(=O)OCc1cccc(OC(=O)[C@@H]2N3C(=O)[C@@H](NC(=O)Cc4ccccc4)[C@H]3SC2(C)C)c1 | 14.8
28 | COC(=O)c1ccc(NC(C)=O)cc1OC | -2.26
29 | Cc1[nH]cnc1-c1ccc(Cl)cc1 | -0.163
30 | Cc1ccc(C(=O)C(=O)O)cc1C | 7.57
31 | COc1ccc(CCC(C)=O)cc1 | -2.96
32 | Cc1sccc1Br | 29
33 | CCc1cc2cc(OC)c(OC)cc2c(Cc2ccccc2)n1 | -4.88
34 | Cc1ccc(C(C)OC(=O)C2(C)CCC(C(=O)O)C2(C)C)cc1 (centres undefined) | -4.2
35 | Fc1ccc(C(c2ccc(F)cc2)N2CCNCC2)cc1 | 2.32
36 | CCOC(=O)Oc1ccc(CCNC(=O)[C@H](CCSC)NC(C)=O)cc1OC(=O)OCC | 2.51
37 | CCNC(=O)[C@@H]1CCCN1C(=O)[C@H](CCCN=C(N)N)NC(=O)[C@H](CC(C)C)NC(=O)CNC(=O)[C@H](Cc1ccc(O)cc1)NC(=O)[C@H](CO)NC(=O)[C@H](Cc1c[nH]c2ccccc12)NC(=O)[C@H](Cc1cnc[nH]1)NC(=O)[C@@H]1CCC(=O)N1 ([pGlu]HWSYGLRP-NHEt) | 5.15

test system: Es-2; assay: as above; details: Gynecologic cancer cell panel viability, ATPlite luminescence, 48 h; series mostly up to 57.5 µM; activity change, negative = cytotoxicity: at the top concentration
Outline: as §1

Row | SMILES | activity change, negative = cytotoxicity [%]
38 | CCCCCN(CCCOC)C(=O)C(CCC(=O)O)NC(=O)c1ccc(Cl)c(Cl)c1 (centres undefined) | -0.928
39 | CCCCCCn1c(=O)c2c(ncn2C)n(C)c1=O | 2.83
40 | CCCc1ncc(C(=O)O)s1 | -0.862
41 | C/C(=N/NC(=O)c1ccncc1)C(=O)O | 18.3
42 | COC(=O)/C=C(/C)N | 6.01
43 | NS(=O)(=O)c1cc2c(cc1Cl)CN(C1CCCCC1)C2=O | -1.56
44 | O=C1NC(c2ccccc2)(c2ccccc2)C(=O)N1COP(=O)(O)O | -2.04
45 | CCc1cccc2c(CCO)c[nH]c12 | 0.873
46 | CCCCC(CC)CNC(=O)CC(C)OC(=O)CCC(=O)O (centres undefined) | 6.5
47 | O=C(O)c1ccc(OCCN2CCCCC2)cc1 | 5.3
48 | CCCC(=O)O[C@]1(C(=O)CC)CC[C@H]2[C@@H]3CCC4=CC(=O)CC[C@]4(C)[C@H]3[C@@H](O)C[C@@]21C | 7.97
49 | CC(C)N(CCC(=O)c1ccc2ccccc2c1)Cc1ccccc1 | -7.76
50 | COC(=O)CCCCC(CCSS/C(CCO)=C(\C)N(C=O)Cc1cnc(C)nc1N)SC(C)=O (centres undefined) | -1.53
51 | O=C1CC2(CCCC2)CC(=O)N1 | 5.49
52 | CCCCOCCOC(=O)c1cccnc1 | -2.64
53 | CC(=O)N[C@@H](CO)C(=O)N[C@@H](CC(=O)O)C(=O)N[C@@H](CCCCN)C(=O)N1CCC[C@H]1C(=O)O (Ac-SDKP-OH) | -0.945
54 | CC(=O)O[C@@H]1CC2C3CCc4cc(OC(=O)c5ccccc5)ccc4C3CCC2(C)[C@H]1OC(C)=O (some centres undefined) | 13.4
55 | Cc1ccc2c(Cl)cc(Cl)c(O)c2n1 | -6.91
56 | CC(Oc1c(Cl)cccc1Cl)C1=NCCN1 (centres undefined) | -1.01

Row | SMILES | activity change, negative = cytotoxicity [%]
57 | N#CC1(c2ccc(F)cc2)CCC(=O)CC1 | 12.7
58 | CC1(C)OC(=O)Nc2ccc(Br)cc21 | 6.75
59 | Cc1cccc(C)c1NC(=O)c1ccc(N)cc1 | 8.18
60 | Cc1cccc(OCC(O)CNC(C)(C)C)c1C (centres undefined) | -1.36
61 | Cc1coc2ccccc2c1=O | 5.62
62 | COC(=O)c1cc(Cl)c(NC(C)=O)cc1OC | -1.41
63 | CSCC[C@H](NC(=O)[C@H](Cc1c[nH]c2ccccc12)NC(=O)CCNC(=O)OC(C)(C)C)C(=O)N[C@@H](CC(=O)O)C(=O)N[C@@H](Cc1ccccc1)C(N)=O | 14.7
64 | CC(C)C(=O)OCc1cccc(OC(=O)[C@@H]2N3C(=O)[C@@H](NC(=O)Cc4ccccc4)[C@H]3SC2(C)C)c1 | 0.273
65 | COC(=O)c1ccc(NC(C)=O)cc1OC | 6.76
66 | Cc1[nH]cnc1-c1ccc(Cl)cc1 | 3.13
67 | Cc1ccc(C(=O)C(=O)O)cc1C | -5.14
68 | COc1ccc(CCC(C)=O)cc1 | 10.4
69 | Cc1sccc1Br | 9.19
70 | CCc1cc2cc(OC)c(OC)cc2c(Cc2ccccc2)n1 | 4.89
71 | Cc1ccc(C(C)OC(=O)C2(C)CCC(C(=O)O)C2(C)C)cc1 (centres undefined) | -0.0097
72 | Fc1ccc(C(c2ccc(F)cc2)N2CCNCC2)cc1 | 3.5
73 | CCOC(=O)Oc1ccc(CCNC(=O)[C@H](CCSC)NC(C)=O)cc1OC(=O)OCC | -3.12
74 | CCNC(=O)[C@@H]1CCCN1C(=O)[C@H](CCCN=C(N)N)NC(=O)[C@H](CC(C)C)NC(=O)CNC(=O)[C@H](Cc1ccc(O)cc1)NC(=O)[C@H](CO)NC(=O)[C@H](Cc1c[nH]c2ccccc12)NC(=O)[C@H](Cc1cnc[nH]1)NC(=O)[C@@H]1CCC(=O)N1 ([pGlu]HWSYGLRP-NHEt) | 3.08
